# NPC1 prom act: activates the NPC1 promoter; Huh7 NPC1 promoter luciferase reporter, 24 h; Potency, µM (doses to about 9.22 µM), for the others: at the highest dose activation, most hits filed as activators; hit rate 2.4% among 320,000; AID 485313; also: % of control where 0% means no effect; nearly all actives have a fitted effect of over 60% in size
#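 Cells: Huh7 expressing luciferase under the NPC1 promoter, 1500/well. Seeded 2 h, compound added, incubated 24 h at 37 °C. Luciferase reagent, 10 min ambient, then luminescence.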
# Rab9 promoter act: activates the Rab9 promoter; Huh7 Rab9 promoter-luciferase reporter, luminescence, 24 h; Potency, µM (titrated, usually from 9.22 µM), inactives show at the highest dose activation, negative = inhibition, most hits filed as activators; hit rate 2.8% among 320,000; also: % of control where 0% means no effect; nearly all actives have a fitted effect of over 60% in size
#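 Luminescence read-out: Huh7 cells stably expressing Rab9-luciferase, treated 24 h with compound at 37 °C, then lysed with luciferase reagent for 10 min at ambient before reading.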
# SMN2 splice up: enhancers of SMN2 splice variant expression; HEK293 SMN2-luciferase splicing reporter, luminescence, 30-36 h; Potency, µM (doses to about 46.1 µM), for the others: at the highest dose activity change, positive = activation, hits mostly activators; hit rate 2.8% among 210,000; also: % of control where 0% means no effect; nearly all actives have a fitted effect of over 55% in size
#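 HEK293 cells carry an SMN2 […]–luciferase reporter in which exon 7 inclusion puts luciferase in frame. Cells were plated 10-12 h before compound addition, then incubated 30-36 h at 37C. ONE-Glo luminescence was read; sodium butyrate at 4.5 mM final served as control.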
# KinaseGlo FLuc: blocks Kinase-Glo luciferase, a counter-screen artifact. Q27757. Kinase-Glo luciferase, ATP luminescence, 8 min. Potency, µM (highest dose often 38.3 µM), for inactives: at the top dose activity change, negative = inhibition, usual class: inhibitors. hit rate 0.28% among 200,000. AID 1379; also: % is scaled to controls: 0 for no effect and ±100 for the full control effect; nearly all actives have a fitted effect of over 60% in size
#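 Kinase-Glo luciferase light output from ATP and luciferin was measured with 10 uM ATP, within the enzyme's linear range. Buffer: 50 mM imidazole pH 7.2, 50 mM KCl, 7 mM MgCl2, 0.01% Tween 20, 0.05% BSA; luminescence read after 8 min at ambient temperature.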
# FLuc modulator: counter-screen for miR-21 project: firefly luciferase inhibitors or activators; purified FLuc, Km substrates, luminescence inhibition; Potency, µM (doses to about 57.5 µM), inactives show at the highest dose activity change, negative = inhibition, actives largely listed as inhibitors; hit rate 6.9% among 360,000;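 also: plate controls were vehicle for no effect and reference inhibitor for full effect; nearly all actives have a fitted effect of over 55% in size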
# Target sequence (P08659 whole entry, looked up): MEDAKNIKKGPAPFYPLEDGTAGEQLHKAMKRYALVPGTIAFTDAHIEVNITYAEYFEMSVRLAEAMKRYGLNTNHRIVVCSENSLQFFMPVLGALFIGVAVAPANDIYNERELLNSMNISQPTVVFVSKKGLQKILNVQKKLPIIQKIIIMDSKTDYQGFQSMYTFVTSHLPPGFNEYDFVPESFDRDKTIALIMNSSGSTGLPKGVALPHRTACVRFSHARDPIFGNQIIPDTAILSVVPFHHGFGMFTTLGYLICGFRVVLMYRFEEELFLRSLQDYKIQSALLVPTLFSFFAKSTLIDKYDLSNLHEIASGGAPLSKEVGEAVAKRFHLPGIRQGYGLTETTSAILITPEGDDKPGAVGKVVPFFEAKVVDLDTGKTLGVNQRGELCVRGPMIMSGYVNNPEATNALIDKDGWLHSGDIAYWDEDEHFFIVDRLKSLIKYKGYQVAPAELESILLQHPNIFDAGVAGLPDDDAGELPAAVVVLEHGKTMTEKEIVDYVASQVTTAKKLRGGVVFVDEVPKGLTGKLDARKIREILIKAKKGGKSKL
#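 Purified P. pyralis luciferase (10nM final) with 10uM D-luciferin and 10uM ATP (Km levels) in 50mM Tris acetate pH 7.5, 10mM Mg acetate, 0.01% Tween-20, 0.05% BSA; qHTS 6-point titration, ~60 µM downward; luminescence read.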
# ELG1 genotox: genotoxicity induction in ELG1-luciferase HEK293T cells. HEK293T ELG1-luciferase reporter, luminescence, 16 h. Potency, µM (doses to about 46 µM), without a hit: at the highest dose activity change, positive = activation, usual class: activators. hit rate 1.3% among 330,000; also: % of control where 0% means no effect; nearly all actives have a fitted effect of over 60% in size
#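 ELG1-luciferase HEK293T cells, 2,000/well; compound pinned in; 16 hr, 37 °C, 5% CO2; ONE-Glo, 30 min RT; luminescence on CCD imager.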
# * = called active by the depositor; u = inconclusive; x = not tested or not shown; [ ] = remark or other dose. Hits are enriched below; roughly 7.5% of the tested compounds scored in any of these assays. Calls follow the shape of the dose curve; as a rule, active = well fitted curve in the direction sought with a large enough effect; inconclusive = small, poorly fitted or top-dose-only effect, or another doubt; inactive = no such curve, though single readings can be large; an effect the other way counts as inactive or inconclusive. Potency is read from the fitted curve at half-maximal effect.
SMILES,NPC1 prom act,Rab9 promoter act,SMN2 splice up,KinaseGlo FLuc,FLuc modulator,ELG1 genotox
Cc1cc(C(=O)CSc2nncn2C)c(C)n1-c1ccccc1,2µM*,0.447µM*,11.2µM*,-2.9%,8.49µM*,-3.8%
O=C(NC1CCCCC1)c1ccc(N2CCCC2=O)cc1,u,28.5%,u,-5.7%,u,u
O=C(/C=C/c1ccco1)Nc1ccc(-c2nc3ccccc3[nH]2)cc1,-22.9%,-37.7%,3.55µM*,2.1%,0.3%,17.3%
COc1cccc(/C=C2\SC(=S)N(CC(=O)N(C)C3CCS(=O)(=O)C3)C2=O)c1 (centres undefined),-1.2%,-2.1%,x,x,10.7µM*,4.6%
CCCCCCCCCCCCCCCC(=O)NCCCC(=O)O,x,x,7.6%,-1.2%,x,x
O=C(CSc1ccc(Cl)cc1)Nc1ccc(-c2nc3ccccc3[nH]2)cc1,20.6%,u,7.94µM*,-1.1%,-3.0%,16.4%
Nc1ccc(-c2cn3cccnc3n2)cc1,23.6%,u,30.9%,1.3%,u,12.8%
O=C(c1cc(COc2ccc(F)cc2F)on1)N1CCN(C(=O)c2ccco2)CC1,0.5%,-3.3%,x,x,-11.7%,-8.2%
COc1cc(OC)c(OC)cc1CNC(=O)CCN1C(=O)c2cccc([N+](=O)[O-])c2C1=O,-2.4%,2.9%,x,x,-1.3%,2.2%
COc1cccc(/C=N/NC(=O)c2cc3c(OC)cccc3[nH]2)c1O,-27.4%,-35.8%,-109.4%,-2.1%,-18.7%,-2.0%
COc1ccc2[nH]c3c(N4CC(C)OC(C)C4)ncnc3c2c1 (centres undefined),-3.5%,-7.4%,-6.5%,2.9%,-15.9%,-2.2%
CC(C)Cc1cc(C(=O)Nc2ccc3c(c2)OCO3)no1,3.16µM*,3.16µM*,15.8µM*,-5.7%,5.36µM*,4.61µM*
O=C(NCCc1ccccc1)c1noc2c1CCCCC2,2.51µM*,3.55µM*,u,-4.2%,8.49µM*,u
c1ccc(-c2csc(Nc3ncccn3)n2)cc1,0.631µM*,0.355µM*,2.51µM*,-17.3%,0.601µM*,1.3µM*
O=C(c1ccc2c(c1)N(Cc1ccccc1)C(=O)c1ccccc1S2(=O)=O)N1CCN(c2ccccc2)CC1,x,x,2.5%,x,-5.1%,x
N#C/C(=C\c1ccc(-c2ccc(Cl)c(C(=O)O)c2)o1)c1nc2ccccc2[nH]1,7.5%,15.2%,2.2%,x,6.01µM*,x
CSCC[C@H](NC(=O)Cc1c(C)c2c(cc(C)c3c(C)coc32)oc1=O)C(=O)O,-2.8%,-8.6%,x,x,19µM*,1.0%
COc1ccc(NC(=O)CSc2nnc(N)s2)cc1,9.2%,14.2%,13.7%,-1.4%,-12.5%,8.3%
Cn1ccc(NC(=O)c2ccc(Cl)cc2)n1,3.9%,18.7%,x,x,u,u
CCOc1ccc(NC(=O)c2ccc(NS(=O)(=O)c3cccs3)cc2)cc1,-6.1%,-2.5%,x,x,12µM*,-1.0%
COc1ccc2nc(-n3c(O)c(C4=c5ccccc5=NC4=O)[nH]c3=S)sc2c1,-2.6%,-5.0%,-11.0%,-8.8%,10.7µM*,-1.0%
CC(C)(C)c1ccc(/C=C/C(=O)Nc2cccnc2)cc1,2µM*,1.12µM*,x,x,2.69µM*,2.31µM*
O=C(Nc1cc(-c2nc3cc(Cl)ccc3o2)ccc1Cl)c1cccs1,x,x,20.7%,x,2.6%,x
O=C(CCCn1c(=S)[nH]c2cc3c(cc2c1=O)OCO3)NCc1ccccc1Cl,-3.2%,3.1%,x,x,3.6%,-0.2%[9.26 µM]
N#Cc1c(/N=C/C=C/c2ccccc2)sc2c1CCCC2,22.7%,u,-11.2%,-2.8%,6.75µM*,6.4%
SMILES,NPC1 prom act,Rab9 promoter act,SMN2 splice up,KinaseGlo FLuc,FLuc modulator,ELG1 genotox
O=C(Nc1ccccc1)Nc1ccc(Br)cc1F,u,u,12.6µM*,2.2%,u,13.8%
Cc1cc2cc(NC(=O)c3ccco3)ccc2[nH]1,u,u,27.5%,-7.7%,15.1µM*,14.2%
CCc1ccc(NC(=O)c2cc(CC(C)C)on2)cc1,26.2%,u,25.3%,-0.2%,2.69µM*,16.4µM*
O=C(Nc1ccccn1)c1ccc(Cl)c(S(=O)(=O)N2CCCCCC2)c1,18.9%,u,x,x,21.3µM*,-0.5%
O=C(Nc1ccc(N2CCCC2)c(Cl)c1)c1ccco1,1.41µM*,0.501µM*,6.31µM*,-12.3%,4.78µM*,u
CCN1CCN(c2ccc(S(=O)(=O)N3CCCCC3)cc2NC(=O)CC(NC(C)=O)c2ccccc2)CC1 (centres undefined),3.0%,-7.3%,x,x,5.9%,-1.5%
O=C1c2ccccc2-c2nc3ccccc3nc21,2.82µM*,2.24µM*,12.6µM*,-14.6%,15.1µM*,4.47µM*
N#C/C(=C/c1ccccc1)C(=O)NCc1ccccc1,-2.0%,-9.4%,-13.2%,-0.4%,u,9.0%
CCOC(=O)N1CCN(C(=O)CCCOc2ccccc2)CC1,2.82µM*,1.78µM*,12.6µM*,2.5%,-11.4%[2.3 µM],u
COc1ccc(-c2c3c(=O)n(C)c(=O)n(C)c3c3c(-c4ccc(C)cc4)nc4ccccc4n23)cc1,x,x,-8.1%,x,-2.3%,x
COc1ccccc1C(=O)Nc1nnc(SCC(=O)NCC2CCCO2)s1 (centres undefined),1.41µM*,3.55µM*,x,x,6.01µM*,u
CCOC(=O)c1sc(NC(=O)c2cc3ccccc3o2)nc1C,-42.1%,-17.0%,11.2µM*,-4.4%,2.39µM*,14.0%
CN1CCN(c2ccc(NC(=O)c3ccco3)cc2Cl)CC1,0.398µM*,0.631µM*,x,x,4.78µM*,8.2µM*
O=[N+]([O-])c1cc(Cl)cc(/C=N/Nc2nc3ccccc3s2)c1O,-2.3%,-6.9%,x,-7.5%,u,-0.2%
O=C1C2C3C=CC(C3)C2C(=O)N1/N=C/c1cc(Br)cc([N+](=O)[O-])c1O (centres undefined),-4.1%,-4.9%,-15.7%,0.7%,19µM*,10.8%
CC1C/C(=N/Nc2nc3ccccc3[nH]2)CC(C)(C)C1 (centres undefined),-2.5%,1.3%,5.5%,1.3%,u,1.2%
COC(=O)C1(C)C=CC2(CCCCC2)N1C(=O)c1ccccc1 (centres undefined),x,x,-4.5%,-0.8%,x,x
COc1cc(C)ccc1OCCSc1nc2ccc(NC(=O)c3cccs3)cc2s1,x,x,x,x,-3.4%,x
CCOc1ccc(CCNC(=O)c2oc(=O)c3ccccc3c2-c2ccc(C)cc2)cc1OCC,x,x,-12.0%,x,-8.4%,x
CCc1ccccc1NC(=O)CN(c1cc(C(F)(F)F)ccc1Cl)S(=O)(=O)c1ccccc1,x,x,-2.9%,x,-5.7%,x
N#C/C(=C\c1ccc(OCc2ccc(C(=O)O)cc2)cc1)C(=O)NCc1ccccc1,-1.8%,6.0%,x,x,-2.7%,2.5%
CC(=O)OCC1OC(n2cnc3c(Cl)nc(Cl)nc32)C(OC(C)=O)C1OC(C)=O (centres undefined),x,x,-18.0%,-3.3%,x,x
